Measurements: PubChem BioAssay (Tox21)
Values joined by “and” are separate entries in the source; they are usually repeats but may differ in a detail not shown here. Identical values can stand only once. Inconclusive results are not listed. Active and inactive are the calls of the source. Calls follow the shape of the dose curve; as a rule, active = well fitted curve in the direction sought with a large enough effect in the repeat runs; inconclusive = weak or mixed curves; inactive = no such curve, though single readings can be large; an effect the other way counts as inactive or inconclusive.

Key:
[1] = qHTS RealTime-Glo MT Cell Viability Assay in HepG2 cells - 40 hour (AID 1224870); also: nearly all actives have a fitted effect of over 50% in size
Method in brief: (§1)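 HepG2 cells mixed with RealTime-Glo MT reagents (NanoLuc plus cell-permeant prosubstrate) were seeded at 600 cells/well, incubated 5 h at 37 C/5% CO2, then pinned with compounds in DMSO; nonlytic luminescence tracked viability during 40 h treatment.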

[2] = A CellTox Green Cytotoxicity Assay to monitor cytotoxicity in HEK293 cells - 40 hour (AID 1224871); also: nearly all actives have a fitted effect of over 45% in size
Method in brief: (§2)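 Nonlytic real-time cytotoxicity: HEK293 + CellTox Green reagent plated, 5 h preincubation, pintool compound addition (23 nL in DMSO), 37 C for 40 h, fluorescence measured at successive time points.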

[3] = qHTS RealTime-Glo MT Cell Viability Assay in HEK293 cells - 16 hour (AID 1224872); also: top concentration of the series differs between compounds; nearly all actives have a fitted effect of over 50% in size
Method in brief: (§3)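 Assay medium contained NanoLuc luciferase plus cell-permeant prosubstrate, added with HEK293 cells at 600 cells/well. After 5 h at 37 C/5% CO2 compounds were added; plates stayed at 37 C for 40 h with serial luminescence reads.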

[4] = qHTS RealTime-Glo MT Cell Viability Assay in HepG2 cells - 8 hour (AID 1224873); also: nearly all actives have a fitted effect of over 55% in size
Method in brief: as §1

[5] = qHTS RealTime-Glo MT Cell Viability Assay in HEK293 cells - 40 hour (AID 1224874); details: RealTime-Glo luminescence; max response: active compounds read low; also: nearly all actives have a fitted effect of over 50% in size
Method in brief: (§4)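 Cells were seeded together with NanoLuc luciferase and a prosubstrate that viable cells reduce to a luciferase substrate. After a 5 h incubation at 37 C/5% CO2, compounds were added and luminescence was measured repeatedly during 40 h of treatment.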

[6] = A CellTox Green Cytotoxicity Assay to monitor cytotoxicity in HEK293 cells - 24 hour (AID 1224875); also: series mostly up to about 77 µM; nearly all actives have a fitted effect of over 45% in size
Method in brief: as §2

[7] = A CellTox Green Cytotoxicity Assay to monitor cytotoxicity in HepG2 cells - 16 hour (AID 1224876); also: nearly all actives have a fitted effect of over 45% in size
Method in brief: (§5)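 Read-out is fluorescence of a cyanine dye excluded from live cells that stains DNA of dead HepG2 cells, with signal proportional to cytotoxicity. Plates were read at 0, 8, 16, 24, 32 and 40 h after compound addition.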

[8] = qHTS RealTime-Glo MT Cell Viability Assay in HepG2 cells - 32 hour (AID 1224877); also: nearly all actives have a fitted effect of over 55% in size
Method in brief: (§6)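 qHTS, HepG2, 600 cells/well, RealTime-Glo (NanoLuc + prosubstrate) added with cells; 5 h preincubation; DMSO compound addition; 37 C; luminescence at 0/8/16/24/32/40 h.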

[9] = A CellTox Green Cytotoxicity Assay to monitor cytotoxicity in HepG2 cells - 24 hour (AID 1224878); also: nearly all actives have a fitted effect of over 45% in size
Method in brief: as §5

[10] = A CellTox Green Cytotoxicity Assay to monitor cytotoxicity in HepG2 cells - 40 hour (AID 1224879); also: nearly all actives have a fitted effect of over 40% in size
Method in brief: as §5

[11] = qHTS RealTime-Glo MT Cell Viability Assay in HEK293 cells - 0 hour (AID 1224880)
Method in brief: as §4

[12] = A CellTox Green Cytotoxicity Assay to monitor cytotoxicity in HEK293 cells - 32 hour (AID 1224881); also: nearly all actives have a fitted effect of over 40% in size
Method in brief: as §2

[13] = A CellTox Green Cytotoxicity Assay to monitor cytotoxicity in HepG2 cells - 0 hour (AID 1224882); also: nearly all actives have a fitted effect of over 35% in size
Method in brief: as §5

[14] = A CellTox Green Cytotoxicity Assay to monitor cytotoxicity in HepG2 cells - 32 hour (AID 1224883); also: nearly all actives have a fitted effect of over 50% in size
Method in brief: as §5

[15] = A CellTox Green Cytotoxicity Assay to monitor cytotoxicity in HEK293 cells - 8 hour (AID 1224884); also: nearly all actives have a fitted effect of over 35% in size
Method in brief: as §2

[16] = qHTS RealTime-Glo MT Cell Viability Assay in HepG2 cells - 16 hour (AID 1224885); also: nearly all actives have a fitted effect of over 50% in size
Method in brief: as §6

[17] = qHTS RealTime-Glo MT Cell Viability Assay in HEK293 cells - 24 hour (AID 1224886)
Method in brief: as §3

[18] = qHTS RealTime-Glo MT Cell Viability Assay in HEK293 cells - 8 hour (AID 1224887)
Method in brief: as §4

[19] = A CellTox Green Cytotoxicity Assay to monitor cytotoxicity in HEK293 cells - 16 hour (AID 1224888); also: nearly all actives have a fitted effect of over 35% in size
Method in brief: as §2
% is scaled to controls: 0 for no effect and ±100 for the full control effect.

CC(C)(C)c1cc(Cc2cc(C(C)(C)C)c(O)c(C(C)(C)C)c2)cc(C(C)(C)C)c1O
inactive: outcome [1] | Potency [2] | Potency [3] | Potency [4] | max response [5] 3.98% and -14.3% | Potency [6] | outcome [7] | outcome [8] | Potency [9] | Potency [10] | outcome [11] | Potency [12] | outcome [13] | Potency [14] | outcome [15] | Potency [16] | Potency [17] | Potency [18] | Potency [19]

CC(O)CC(C)(C)O (stereo unspecified)
inactive: outcome [1] | Potency [2] | Potency [3] | Potency [4] | max response [5] 13.3% and 0.19% | Potency [6] | outcome [7] | outcome [8] | Potency [9] | Potency [10] | outcome [11] | Potency [12] | outcome [13] | Potency [14] | outcome [15] | Potency [16] | Potency [17] | Potency [18] | Potency [19]

C=CCCCCCCCCC(=O)O
inactive: outcome [1] | Potency [2] | Potency [3] | Potency [4] | max response [5] 12.5% and 0.601% | Potency [6] | outcome [7] | outcome [8] | Potency [9] | Potency [10] | outcome [11] | Potency [12] | outcome [13] | Potency [14] | outcome [15] | Potency [16] | Potency [17] | Potency [18] | Potency [19]

CC1(C)S[C@@H]2[C@H](NC(=O)COc3ccccc3)C(=O)N2[C@H]1C(=O)O
inactive: outcome [1] | Potency [2] | Potency [3] | Potency [4] | max response [5] 0.704% and 1.33% | Potency [6] | outcome [7] | outcome [8] | Potency [9] | Potency [10] | outcome [11] | Potency [12] | outcome [13] | Potency [14] | outcome [15] | Potency [16] | Potency [17] | Potency [18] | Potency [19]

COc1ccc(CCC(C)=O)cc1
inactive: outcome [1] | Potency [2] | Potency [3] | Potency [4] | max response [5] 7.39% and 0.508% | Potency [6] | outcome [7] | outcome [8] | Potency [9] | Potency [10] | outcome [11] | Potency [12] | outcome [13] | Potency [14] | outcome [15] | Potency [16] | Potency [17] | Potency [18] | Potency [19]

NCCN1CCNCC1
inactive: outcome [1] | Potency [2] | Potency [3] | Potency [4] | max response [5] 1.25% and -21.7% | Potency [6] | outcome [7] | outcome [8] | Potency [9] | Potency [10] | outcome [11] | Potency [12] | outcome [13] | Potency [14] | outcome [15] | Potency [16] | Potency [17] | Potency [18] | Potency [19]

CC(=O)OC1CC(C)OC(C)O1 (stereo unspecified)
inactive: outcome [1] | Potency [2] | Potency [3] | Potency [4] | max response [5] 5.08% and 9.58% | Potency [6] | outcome [7] | outcome [8] | Potency [9] | Potency [10] | outcome [11] | Potency [12] | outcome [13] | Potency [14] | outcome [15] | Potency [16] | Potency [17] | Potency [18] | Potency [19]

CCc1ccccc1CC
inactive: outcome [1] | Potency [2] | activity change, negative = cytotoxicity [3] 1.28% [at 15.8 µM] | Potency [4] | max response [5] 10.8% and 1.1% | Potency [6] | outcome [7] | outcome [8] | Potency [9] | Potency [10] | outcome [11] | Potency [12] | outcome [13] | Potency [14] | outcome [15] | Potency [16] | Potency [17] | Potency [18] | Potency [19]

CC(=O)Oc1ccc(C)cc1
inactive: outcome [1] | Potency [2] | Potency [3] | Potency [4] | max response [5] 7.12% and 1.96% | Potency [6] | outcome [7] | outcome [8] | Potency [9] | Potency [10] | outcome [11] | Potency [12] | outcome [13] | Potency [14] | outcome [15] | Potency [16] | Potency [17] | Potency [18] | Potency [19]

CC(=O)c1ccc(O)cc1
inactive: outcome [1] | Potency [2] | Potency [3] | Potency [4] | max response [5] 0.924% and -3% | Potency [6] | outcome [7] | outcome [8] | Potency [9] | Potency [10] | outcome [11] | Potency [12] | outcome [13] | Potency [14] | outcome [15] | Potency [16] | Potency [17] | Potency [18] | Potency [19]

CC(=O)CCC=C(C)C
inactive: outcome [1] | Potency [2] | Potency [3] | Potency [4] | max response [5] 10.6% and -4.31% | Potency [6] | outcome [7] | outcome [8] | Potency [9] | Potency [10] | outcome [11] | Potency [12] | outcome [13] | Potency [14] | outcome [15] | Potency [16] | Potency [17] | Potency [18] | Potency [19]

CC(C)(Oc1ccc(CCNC(=O)c2ccc(Cl)cc2)cc1)C(=O)O
inactive: outcome [1] | Potency [2] | Potency [3] | Potency [4] | max response [5] 3% and 2.4% | Potency [6] | outcome [7] | outcome [8] | Potency [9] | Potency [10] | outcome [11] | Potency [12] | outcome [13] | Potency [14] | outcome [15] | Potency [16] | Potency [17] | Potency [18] | Potency [19]

O=C(OCC1CCC2OC2C1)C1CCC2OC2C1 (stereo unspecified)
inactive: outcome [1] | Potency [2] | Potency [3] | Potency [4] | max response [5] 2.18% and 1.6% | Potency [6] | outcome [7] | outcome [8] | Potency [9] | Potency [10] | outcome [11] | Potency [12] | outcome [13] | Potency [14] | outcome [15] | Potency [16] | Potency [17] | Potency [18] | Potency [19]

CC(=O)OCc1ccccc1
inactive: outcome [1] | Potency [2] | Potency [3] | Potency [4] | max response [5] -41.8% and -21% | Potency [6] | outcome [7] | outcome [8] | Potency [9] | Potency [10] | outcome [11] | Potency [12] | outcome [13] | Potency [14] | outcome [15] | Potency [16] | Potency [17] | Potency [18] | Potency [19]
